The whole screen tested about 64,000 compounds, of which about 55 (0.09%) were called active. The rule behind the calls is not given here. A selection follows.
Target: Alkaline phosphatase, tissue-nonspecific isozyme (Homo sapiens) (UniProt P05186)
Assay: inhibition of tissue-nonspecific alkaline phosphatase – biochemical, luminescent (AID 518);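 note: plate controls were vehicle for no effect and reference inhibitor for full effect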
Settings: purified TNAP enzyme, luminescent substrate readout; at 20 µM; hits give high values

Chain of Alkaline phosphatase, tissue-nonspecific isozyme (Homo sapiens) (P05186 whole entry, looked up): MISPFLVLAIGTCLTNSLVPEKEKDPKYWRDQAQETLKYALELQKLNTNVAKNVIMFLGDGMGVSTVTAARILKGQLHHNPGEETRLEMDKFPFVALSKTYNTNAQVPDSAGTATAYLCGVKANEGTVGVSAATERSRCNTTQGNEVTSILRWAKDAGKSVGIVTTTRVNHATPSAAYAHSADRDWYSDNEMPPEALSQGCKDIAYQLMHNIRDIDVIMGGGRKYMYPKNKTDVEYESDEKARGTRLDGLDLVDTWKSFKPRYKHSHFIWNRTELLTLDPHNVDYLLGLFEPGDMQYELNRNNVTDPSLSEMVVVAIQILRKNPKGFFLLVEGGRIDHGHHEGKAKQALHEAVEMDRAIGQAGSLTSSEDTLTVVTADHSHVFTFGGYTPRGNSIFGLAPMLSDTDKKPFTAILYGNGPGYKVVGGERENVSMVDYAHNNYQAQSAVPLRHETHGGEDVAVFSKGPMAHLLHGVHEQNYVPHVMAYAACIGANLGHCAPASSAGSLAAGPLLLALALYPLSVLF

inhibition, inactive:
COCc1[nH]nc2c1C(c1ccc(OC)cc1)C(C#N)=C(N)O2 (stereo unspecified) 16.1%, COCc1[nH]nc2c1C(c1ccc(OC)c(OC)c1)C(C#N)=C(N)O2 (stereo unspecified) 7.1%, COc1ccccc1C1C2C(=O)N(c3ccccc3)C(=O)C2ON1c1ccccc1 (stereo unspecified) -0.2%, O=c1[nH]c(-c2ccccc2O)nc2c1CCCC2 8.8%, Cc1ccc(NC(=O)c2cc(-c3ccco3)on2)cc1 8.1%, O=C(CN1CCC(n2nnc3cc(F)ccc32)CC1)Nc1ccccc1N1CCOCC1 6.7%, COc1ccc(S(=O)(=O)Nc2cc(Cl)ccc2OC)cc1 14.2%, O=c1cc(-c2ccccc2)nc2nc(COc3ccccc3)[nH]n12 1.9%, O=C(NCc1ccccc1)c1cc(=O)nc2sc(-c3ccccc3)nn12 9.8%, CCn1c(CNC(=O)c2cccs2)nnc1SCC(=O)NCCc1ccccc1 14%, C=CCN1C(=O)CS/C1=N/c1nccs1 8.1%, O=C1c2ccccc2C(=O)N1c1n[nH]c(CCc2ccccc2)n1 22.8%, O=C1C2C3C=CC(C3)C2C(=O)N1c1n[nH]c(CCc2ccccc2)n1 (stereo unspecified) 36.8%, Cc1ccc(NC(=O)Cn2cnc3c(=O)n(C)c(=O)n(C)c32)c(C)c1 3.9%, CN(C)c1[nH]c(=O)c(C#N)c2c1CCN2Cc1ccccc1 11.1%, CCOc1ccc(C2C(C#N)=C(N)Oc3nc[nH]c(=O)c32)cc1OC (stereo unspecified) 4.4%, O=C(CC(Nc1ccccc1)C(=O)O)c1ccccc1 (stereo unspecified) 15.2%, CCOc1ccc(OCC)c(NS(=O)(=O)c2ccc3c(c2)n(C)c(=O)c(=O)n3C)c1 0.5%, CCOc1ccc(CC(=O)Nc2c(C(N)=O)oc3ccccc23)cc1OCC 5.9%, CCN(CC)C(=O)c1c[nH]c2ccc(S(=O)(=O)Nc3cc(C)cc(C)c3)cc2c1=O 5.8%, CS(=O)(=O)N(CC(=O)NC1CCCCC1)c1cccc(Cl)c1 6.8%, COc1cccc(C(=O)Nc2ccccc2N2CCCC2)c1 9.9%, O=C(Cn1cc2c(n1)CCCCC2)NCc1ccccc1 9.1%, Cc1ccc(NC2CC(=O)N(c3ccc(N4CCCCC4)cc3)C2=O)cc1 (stereo unspecified) 6.6%, COc1ccc(CC(=O)Nc2cccc(-c3nnc(-c4ccccc4)o3)c2)cc1OC 6.4%, O=C(Nc1ccccc1)NC1(C(=O)NCc2ccc3c(c2)OCO3)CCCCC1 -0.2%, COc1cc(C2c3c(oc4c(C)cc(C)cc4c3=O)C(=O)N2Cc2cccnc2)cc(OC)c1OC (stereo unspecified) 4.1%, Cc1ccc(-c2nc(CS(=O)CC(=O)NCc3ccccn3)c(C)o2)cc1 (stereo unspecified) -7.5%, CN(C)/C=N/c1nc2ccc3c(c2s1)CCCC3 12.3%, COc1ccc(N2CCN(CC(=O)Nc3cc4c(cc3C(C)=O)OCO4)CC2)cc1 3.8%, CSc1ccccc1C(=O)NCc1ccc2c(c1)OCO2 7.3%, O=C(Nc1ccccc1)N(C1=NCCCCS1)c1ccccc1 8.3%, C=C(C)Cn1c(SCC(=O)O)nnc1-c1ccc(C(C)(C)C)cc1 10.6%, Nc1c(S(=O)(=O)c2cccc(Cl)c2)c2nc3ccccc3nc2n1/N=C/c1ccc(O)c(O)c1 11.3%, CSC1=C(C#N)C(c2cccs2)CC(=O)N1C (stereo unspecified) 10.5%, Cc1ccc(N(CC(=O)N2CCN(c3ccc(F)cc3)CC2)S(=O)(=O)c2c(C)nn(C)c2C)cc1 8.6%, O=C(c1ccc(Cl)cc1)N1CCC(c2nc(-c3cccs3)no2)CC1 13.1%, CCC(CC)C(=O)NCCNC(=O)C(CC)CC 10.5%, Cc1ccc(OCC(=O)N2CCN(C(=O)CCC3CCCC3)CC2)cc1 6.3%, Cc1cc2c(c(=O)n1CCN(C)C)C(c1ccccc1Br)C(C#N)=C(N)O2 (stereo unspecified) 9.3%, COCCNC(=O)Nc1ccc2c(c1)N(C)C(=O)CS2 1.5%, O=C(c1cc2ccccn2n1)N1CCN(Cc2ccccc2)CC1 2.9%, Cc1onc(-c2ccccc2Cl)c1C(=O)Nc1ccc(-c2cn3cccnc3n2)cc1 4.9%, CCOC(=O)CN1CC23C=CC(O2)C(C(=O)O)C3C1=O (stereo unspecified) 5.4%, O=C(CSc1nnc(-c2cccnc2)n1-c1ccccc1)Nc1ccccn1 2.6%, COc1ccc(OC)c(S(=O)(=O)NC2CCN(Cc3ccccc3)CC2)c1 6.7%, CC(C)(C)n1ncc2c(=O)n(CC(=O)N3CCCc4ccccc43)cnc21 4%, COc1ccc(-c2nnc(SCC(=O)N3CCOCC3)o2)cc1 3.7%, Cc1nn(Cc2ccccc2)c(C)c1CCC(=O)O 7.6%, N#Cc1ccccc1NC(=O)c1ccccc1OCC(=O)NCc1ccco1 7%, COC(=O)c1ccc(NC(=O)COc2ccc(S(=O)(=O)NC(C)C)cc2)cc1 -1.4%, O=C1CC(c2ccco2)Cc2nc(N3CCN(Cc4ccc5c(c4)OCO5)CC3)ncc21 (stereo unspecified) 10.2%, Cc1noc(C)c1S(=O)(=O)N1CCC(C(=O)N(C)Cc2ccccc2)CC1 -0.3%, CN(Cc1ccccc1)Cc1c(F)cccc1F 5.6%, CN1C(=O)CS(=O)c2ccc(C(=O)NC3CC3)cc21 (stereo unspecified) 10%, CCc1c(C)nc2ncnn2c1N1CCC(C(=O)NCc2cccc(OC)c2)CC1 13%, Cc1ccc(NC(=O)C2CCCN2S(=O)(=O)c2ccc3c(c2)CCC(=O)N3)cc1Cl (stereo unspecified) 9%, N#Cc1cc(Sc2ccccn2)c(Sc2ccccn2)cc1C#N 10.6%, CC(=O)Nc1nc2ccccc2n1CCOc1ccccc1 4.8%, O=C(C1CCCN(S(=O)(=O)c2cccc3cccnc23)C1)N1CCN(c2ccc(F)cc2)CC1 (stereo unspecified) 14.6%, O=c1c2ccccc2nc(SCc2nnc(-c3ccccc3)o2)n1-c1ccccc1 3.6%
